Only some compounds are listed: those with a hit (about 4.7% of all), similar ones and a draw of the others.
D1 agonist: human D1 receptor agonism; P21728; HEK293 T-REx D1 cells, calcium flux, agonist mode; activation, % at 2 µM; hit rate 1% among 360,000; also: 0% is about no effect
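Inducible HEK293 T-REx D1 cells, force-coupled to calcium signalling, were plated at 4000 cells/well with tetracycline and held overnight at 30 C. After no-wash calcium dye loading, compound-evoked calcium rise over 180 s flagged agonists.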
D1 antag: blocks dopamine activation of the human D1 receptor; P21728; HEK293 TREx D1 cells, calcium flux, dopamine EC80; stronger effect = lower value; activity change, negative = inhibition, % at 10 µM; hit rate 3.2% among 360,000; AID 504652; in the data active = activity change below about -30%; also: % is scaled to controls: 0 for no effect and ±100 for the full control effect
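Inducible Hek293 Trex D1 cells (tetracycline, overnight, 30 C). Calcium dye 30–90 min RT. Antagonist mode: EC80 dopamine added after 180 s compound read.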
TRHR agonist: TRH receptor (human) agonism; P34981; TRHR cells, calcium flux fluo-8, FDSS agonist mode; activation, % at 2 µM; hit rate 0.18% among 360,000; also: 0% is about no effect
Target sequence (P34981 whole entry, looked up): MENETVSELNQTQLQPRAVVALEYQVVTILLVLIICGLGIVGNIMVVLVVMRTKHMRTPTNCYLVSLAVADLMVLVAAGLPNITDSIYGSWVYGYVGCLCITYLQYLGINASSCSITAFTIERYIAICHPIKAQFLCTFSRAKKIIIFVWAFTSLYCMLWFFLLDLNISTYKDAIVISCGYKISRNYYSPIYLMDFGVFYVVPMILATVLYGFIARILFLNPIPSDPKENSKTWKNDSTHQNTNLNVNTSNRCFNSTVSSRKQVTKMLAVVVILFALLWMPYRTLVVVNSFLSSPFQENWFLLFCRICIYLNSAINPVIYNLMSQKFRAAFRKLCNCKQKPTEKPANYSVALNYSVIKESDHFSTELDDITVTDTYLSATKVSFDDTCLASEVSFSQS
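Read-out: compound-evoked intracellular calcium rise in TRHR cells, fluo-8 dye, kinetic FDSS fluorescence at 1 s/cycle following a 10-cycle baseline. Cells cultured overnight before dye loading (30 min–1.5 h, RT).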
TRHR enhancer: TRH receptor (human) allosteric enhancement; P34981; TRHR cells, fluo-8 calcium fluorescence, EC20 TRH enhancement; enhancement, % at 2 µM; hit rate 0.66% among 360,000; AID 493056; in the data active = enhancement above about 30%; also: 0% is about no effect
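TRHR-expressing cells loaded with fluo-8 calcium dye were read kinetically (ex 480/em 530) during compound addition, then stimulated with an EC20 of TRH (10 nM final). Enhancement of the Gq-mediated intracellular calcium response was scored.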
D1 PAM: enhances dopamine response at the human D1 receptor; HEK293 TREx D1 cells, calcium flux, dopamine EC20 potentiation; P21728; potentiation, % at 10 µM; hit rate 0.036% among 360,000; AID 504651; in the data active = potentiation above about 30%; also: 0% is about no effect
Active calls of the source: *; x = no result given. Rule as the data show it, unless noted: active = activation above about 30%; inactive = the rest.

SMILES | D1 agonist | D1 antag | TRHR agonist | TRHR enhancer | D1 PAM
CCN(CC)c1ccc2cc(-c3nnc(-c4ccccc4)o3)c(=O)oc2c1 | 244* | -5 | 224* | 16 | 6
CCOc1cc(C)c(C(C)C)cc1S(=O)(=O)N1CC(C)OC(C)C1 (stereo not given) | 2 | 3 | 0 | -2 | -1
Cc1nc2c(c(C)c1CCC(=O)Nc1ccc(F)cc1)c(=O)n(C)c(=O)n2C | 1 | 7 | 0 | 2 | -4
Cc1cccc(OC(=O)c2snnc2C)c1C | 0 | 8 | 0 | 0 | 2
Cc1ccc(-c2nnc(Nc3ccc(F)cc3)c3ccccc23)cc1S(=O)(=O)NC(C)C | -1 | -34* | 0 | 7 | -3
O=C(Cc1nnc(-c2nc3ccccc3[nH]2)o1)Nc1cc(C(F)(F)F)ccc1Cl | 3 | 1 | 0 | 2 | -7
COc1cccc(N2CCN(c3c4c(nc5ncnn35)CCC4)CC2)c1 | 5 | -30* | 0 | -7 | -7
O=C(CSc1ncn[nH]1)Nc1ccc(Br)cc1F | 1 | -36* | -1 | -4 | 1
CCOC(=O)c1cnc2cc(C(F)(F)F)ccc2c1Nc1ccc(F)cc1F | 1 | -8 | 2 | -1 | 4
CC(=O)Nc1ccc(OCC(O)Cn2cnc3ccccc32)cc1 (stereo not given) | 2 | -12 | 1 | 2 | -4
CCO[C@H]1OC(C(N)=O)=C[C@@H](C)[C@@H]1CCCO | -5 | -15 | 1 | 33* | -2
Cc1ccc(C(=O)C2=C(O)C(=O)N(CCCN(C)C)C23C(=O)N(C)c2ccccc23)o1 (stereo not given) | 2 | 8 | -1 | -1 | 5
CCOC(=O)c1c(-c2ccc(OC)cc2)csc1NC(=O)CCN1C(=O)c2ccccc2C1=O | 5 | 1 | -1 | 3 | -3
CCC(=O)N1CCc2cc(S(=O)(=O)NCCC(=O)NCc3ccc(F)cc3)ccc21 | 0 | -20 | 0 | -6 | -2
Cc1c(Cl)cccc1NC(=O)N1CCC(CN2CCOCC2)CC1 | -1 | -71* | 0 | -18 | -6
CCN(Cc1ccccc1)Cc1c(O)ccc2oc(C)c(C(=O)Nc3ccccc3C)c12 | -2 | 12 | 0 | 0 | 2
COc1ccc([C@H]2CC(=O)C=C(c3cccc4c3sc3ccccc34)C2)cc1OC | 6 | -36* | 1 | 2 | -4
CC(C)n1c(-c2ccc(N(C)C)cc2)nc2ccccc21 | 4 | -43* | 0 | 4 | -12
CCOC(=O)c1ccc(NC(=O)CSc2nc(C)c(Cc3ccccc3)c(=O)[nH]2)cc1 | 8 | -30* | -1 | -6 | 0
COc1ccc(S(=O)(=O)N(CC(=O)Nc2ccc3c(c2)OCO3)c2ccc(C)cc2)cc1 | -2 | 7 | 0 | -6 | -1
COc1ccccc1-n1c(SCC(=O)N(C)C2CCS(=O)(=O)C2)nc2ccccc2c1=O (stereo not given) | 2 | -14 | 0 | -1 | 0
CCOC(=O)Cc1csc(N/N=C/c2cccc([N+](=O)[O-])c2)n1 | 0 | -5 | -1 | 13 | -6
CCn1c(SCC(=O)N/N=C/C=C\c2ccco2)nc2ccccc21 | 3 | -35* | 0 | -7 | -6
Cc1ccc(NC(=O)C(=O)NCC(c2ccc3c(c2)OCO3)N2CCOCC2)cc1C (stereo not given) | 1 | -20 | 0 | 8 | -7
O=C(Nc1nccs1)c1ccc2c(c1)C(=O)N(Cc1cccnc1)C2=O | 5 | -5 | 0 | 4 | -1
SMILES | D1 agonist | D1 antag | TRHR agonist | TRHR enhancer | D1 PAM
O=S(=O)(NCC(c1cccnc1)N1CCN(c2ccc(F)cc2)CC1)c1cccs1 (stereo not given) | -2 | -31* | 0 | 0 | -3
Cc1cc(C)c(NC(=O)Nc2ccc3snnc3c2)c(C)c1 | 29 | -29 | 2 | 8 | -3
COc1cccc(NC(=O)Cn2c(=O)n(CCCCC(=O)NCCc3ccccc3)c(=O)c3ccccc32)c1 | 0 | -44* | -1 | -26 | 2
Cc1cccc(NC(=O)CSc2ncc3c(n2)-c2ccccc2N(Cc2ccc(F)cc2)S3(=O)=O)c1C | 6 | 19 | 0 | -3 | 0
Cc1ccc(SCCNC(=O)CN(c2cccc(C)c2C)S(C)(=O)=O)cc1 | 11 | 3 | 0 | 1 | -3
COc1ccc(/C=C(\NC(=O)c2ccc(OC)cc2)C(=O)NC(CCSC)C(=O)O)cc1 (stereo not given) | 1 | -3 | 0 | -2 | -10
COc1ccc(CCN2CC(C(=O)Nc3ccc4c(c3)OCO4)CC2=O)cc1OC (stereo not given) | 3 | -4 | 0 | -11 | 0
CCC(CC)C(=O)Nc1c2c(nn1-c1ccc(F)cc1)CS(=O)(=O)C2 | 2 | -91* | 0 | 1 | -12
CCOc1ccc(NC(=O)CSc2nc(-c3ccccc3)c3cc(OCC)ccc3n2)cc1 | -1 | 5 | 0 | 4 | 2
CNC(=O)c1ccc(CSc2nc3ccncc3n2Cc2ccc(C)cc2)cc1 | -1 | -17 | 0 | 0 | -4
CC(C)NC(=O)c1ccc(Cn2c(SCC(N)=O)nc3ccccc3c2=O)cc1 | 3 | -5 | 0 | 2 | 0
CCOc1ccc(N(CC(=O)NCCOc2ccc(C)cc2)S(=O)(=O)c2ccccc2)cc1 | 54* | -38* | 1 | 13 | 12
Cc1cc(C)cc(Nc2c3c(nc4ncnn24)CCC3)c1 | 0 | 3 | -1 | -3 | -2
Cc1cccc(CCn2c(=O)c3ccccc3n(Cc3cccc(F)c3)c2=O)c1 | 11 | 7 | 1 | 0 | 9
Cc1cc(Cl)ccc1Oc1nccc(N(C)C)c1C#N | 10 | -37* | 0 | -6 | -11
O=C(NC(=S)N1CCCCCC1)c1ccccc1 | -1 | 0 | 0 | -7 | -4
Cc1ccccc1OCCSCc1nc2ccccc2[nH]1 | 8 | -30* | -3 | -2 | -9
Cc1ccc(N2CCN(C(=O)c3cn(C)c4ccc(S(=O)(=O)N5CCCC5)cc4c3=O)CC2C)cc1 (stereo not given) | 0 | -82* | -1 | 0 | 3
O=C(Cn1nc(Cc2cccnc2)c2ccccc2c1=O)Nc1ccc(F)c(Cl)c1 | 2 | 15 | -1 | 7 | 3
Cc1ccc(-c2nnc(Nc3ccc(O)cc3)c3ccccc23)cc1S(=O)(=O)N1CCCCC1 | -2 | -17 | 0 | 30* | 0
CC(C)OCCCNc1ncnc2c1cnn2-c1ccccc1 | 0 | -37* | 0 | 33* | -2
COc1ccc(Nc2nc(N)c3ccccc3n2)c(OC)c1 | 1 | -37* | -1 | 1 | -7
CC(=O)c1ccc(NC(=O)CSc2ccc(-c3ccc(-n4cccn4)cc3)nn2)cc1 | 1 | 23 | 0 | 6 | -1
CCOc1ccccc1C(=O)Nc1c(C(=O)Nc2ccc(F)cc2)oc2ccccc12 | 5 | 7 | 1 | 43* | -1
CCc1ccc(NC(=O)CN2C(=O)C3(SCC(=O)N3c3ccccc3)c3ccccc32)cc1 (stereo not given) | 0 | -5 | -1 | 27 | -1

High-throughput results (PubChem BioAssay)
